Source: PubChem (several laboratories)
An excerpt weighted towards active compounds, which were near 27% of everything screened.
CYP2C9 inhib = blocks human cytochrome P450 2C9. 96,000 tested, 20% active. inhibition, % at 5 µM. CYP2C9 Supersomes, luciferin-H conversion, luminescence. P11712;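 active = blocking of liver enzyme CYP2C9 beyond about 50% at 5 µM, limit read from the data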
CYP2C9 act = increases human cytochrome P450 2C9 activity | recombinant CYP2C9, luciferin-H conversion, luminescence; hits give high values; factor 1 = untreated enzyme, 0 = blocked | activation factor at 5 µM | 96,000 tested, 1.4% active;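 active = activation factor of 2 or more for CYP2C9 at a 5 µM dose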
Cav32 inh = blocks human Cav3.2 T-type calcium channel. Cav3.2-expressing cells, Fluo-4 calcium fluorescence FDSS; hits give low values. 100,000 tested, 4% active. O95180. B-score at 10 µM;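 active = single-dose well whose peak fluorescence ratio is a statistical outlier from its plate by either plate-standardised score or position-corrected B-score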
CYP2C19 act = activators of human cytochrome P450 2C19 | recombinant CYP2C19, luciferin-H EGE luminescence; hits give high values; 0 = fully inhibited enzyme, 1 = untreated enzyme | AID 1025 | P33261 | activation factor at 5 µM | 96,000 tested, under 10 active;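 active = activation factor of at least 2 at 5 µM in the primary screen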
CYP2C19 inh = human CYP2C19 inhibition; P33261; CYP2C19 Supersomes, luciferin-H EGE luminescence, 30 min; inhibition, % at 5 µM; 96,000 tested, 21% active; AID 778;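 active = CYP2C19 inhibition above a set limit at 5 µM in the primary screen, cut at about 50% in these data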
Of the large screens only hits and unclear results are named; the others gave an inactive call.

CCCOc1ccccc1C1NC(=O)NC(C)=C1C(=O)OCCOC (stereo not given)	CYP2C19 inh 54.0
Cc1cc2c(c(C)nn2-c2ccccc2)c(=O)o1	CYP2C19 inh 56
O=C(CN(CC1CCCO1)C(=O)CNS(=O)(=O)c1ccc(Cl)cc1)NCC1CCCO1 (stereo not given)	none (no result: CYP2C9 inhib, CYP2C9 act, CYP2C19 act, CYP2C19 inh)
COC(=O)C1=C(C)N(c2ccc(F)c(Cl)c2)C(=O)C1	CYP2C9 inhib 52
Fc1ccccc1COc1ccc(-c2nnn(Cc3ccccc3F)n2)cc1	none
O=C(CCc1nc(-c2ccccc2F)no1)Nc1ccc(Oc2ccccc2)cc1	none
CCOC(=O)CN1CC23C=CC(O2)C(C(=O)Nc2ccc(F)c(C)c2)C3C1=O (stereo not given)	none
CC(C)C[C@H](NC(=O)c1[nH]cnc1C(=O)N[C@@H](C)c1ccccc1)C(=O)OCc1ccccc1	none (no result: CYP2C9 inhib, CYP2C9 act, CYP2C19 act, CYP2C19 inh)
CC(c1ccccc1)n1cc(C(=O)NCc2ccncc2)nn1 (stereo not given)	CYP2C9 inhib 81
Cc1csc(=NC(=O)c2ccccc2)n1Cc1ccco1	CYP2C19 inh 72
COc1ccc(N2C(=O)CC(S/C(N)=N/N=C(\C)c3cccs3)C2=O)cc1 (stereo not given)	none
Cc1c(C#N)c(NC(=O)c2cccc(Cl)c2)n(Cc2ccccc2)c1C	none
CCN(CCO)c1cc(Cl)nc(SC)n1	none
COC(=O)c1[nH]c2ccccc2c1NC(=O)C(C)N1CCN(C(=O)c2ccco2)CC1 (stereo not given)	none
CC(=O)NC(CCS(C)(=O)=O)C(=O)Nc1cccc2ccccc12 (stereo not given)	CYP2C9 inhib 54.1
COc1cccc(NC(=O)N2CCN(c3ccc(C(F)(F)F)cn3)CC2)c1	none (no result: Cav32 inh)
CC(=O)N(C)c1nc(-c2ccc(Cl)cc2)cs1	none
CCOC(=O)c1c(C)nc2sc3c(=O)n(-c4ccc(C(C)=O)cc4)cnc3c2c1-c1ccc(Cl)cc1	CYP2C9 inhib 88, CYP2C19 inh 94
CCOc1ccc(NC(=O)Cn2nnc(-c3ccccc3NC(=O)c3cccs3)n2)cc1	CYP2C9 inhib 50
O=C(CNCC1CCCCC1)Nc1ccccc1N1CCCCC1	Cav32 inh -7.1, CYP2C19 inh 74
Cc1c(NC(=O)C(Sc2ccccc2)c2ccccc2)cccc1[N+](=O)[O-] (stereo not given)	none (no result: Cav32 inh)
COC(=O)C1C(=O)C2=C(CC1C)NC(C)=C(C(=O)OC1CCCC1)C2c1ccc(N(C)C)cc1 (stereo not given)	CYP2C9 inhib 82, CYP2C19 inh 54
CCn1c(=O)n(CC(=O)Nc2cc(OC)ccc2OC)c(=O)c2ccccc21	none (no result: Cav32 inh)
CC1(C)NC(=O)N(CCCCOc2ccc(Br)cc2Cl)C1=O	CYP2C9 inhib 66, CYP2C19 inh 99
COC(=O)C(CC(C)C)NC(=O)c1ccc([N+](=O)[O-])c(C)c1 (stereo not given)	none
CCOC(=O)c1cc(S(=O)(=O)NC2CCN(C(=O)OCC)CC2)cn1C	CYP2C9 inhib 56.8
COc1ccc(N(C(=O)C(C)C)S(=O)(=O)c2ccc(Cl)cc2)cc1	CYP2C9 inhib 88, CYP2C19 inh 97
COC(=O)C1C(=O)NC(SC)=C(C#N)C1c1ccccc1 (stereo not given)	none
O=C(CNS(=O)(=O)c1ccc(Br)s1)N1CCCC1	CYP2C19 inh 64
C[C@@]12CC(=O)NC1N(C(=O)c1cccc(C(F)(F)F)c1)C(c1ccccc1O)C2 (stereo not given in full)	CYP2C9 inhib 69, CYP2C19 inh 56
CC(=O)OC1=C(C#N)Cn2ccc3cccc1c32	none (no result: Cav32 inh)
CCOC(=O)c1[nH]c(CSc2nnc(-c3ccncc3)n2CCOC)c(C(=O)OCC)c1C	CYP2C9 inhib 94, CYP2C19 inh 65
CCCCOc1ccc(CNn2c(C)nc3ccccc3c2=O)cc1	CYP2C9 inhib 67, CYP2C19 inh 91
COC(=O)c1ccccc1NC(=O)CN(c1ccc(OC)cc1)S(C)(=O)=O	none (no result: CYP2C9 inhib, CYP2C9 act, CYP2C19 act, CYP2C19 inh)
O=C(CCN1CCCCCC1)Nc1cccc(F)c1	none
CCOC(=O)C1CCCN(Cc2ccccc2F)C1 (stereo not given)	CYP2C19 inh 75
CCOC(=O)c1nn(-c2ccc3c(c2)OCO3)cc1O	none (no result: CYP2C9 inhib, CYP2C9 act, CYP2C19 act, CYP2C19 inh)
Cc1ccccc1-c1cc(-c2ccccc2O)n[nH]1	CYP2C9 inhib 96, CYP2C19 inh 93
COc1ccccc1-c1nc(C#N)c(NCc2ccc(F)cc2)o1	CYP2C9 inhib 60.4, CYP2C19 inh 76.4
COc1ccccc1C1NC(=O)NC(C)=C1C(C)=O (stereo not given)	none (no result: CYP2C9 inhib, CYP2C9 act, CYP2C19 act, CYP2C19 inh)
CC(=O)Nc1ccc(S(=O)(=O)Nc2nc3c(s2)CCCC3)cc1	CYP2C19 inh 91
O=C(COc1ccccc1)N1CCN(S(=O)(=O)Cc2ccccc2)CC1	none
CCN(C1CCCCC1)S(=O)(=O)c1cc(C)ccc1OC	CYP2C9 inhib 94.4, CYP2C19 inh 85.6
Clc1ccc(-c2nc3ncccn3c2Nc2ccc3c(c2)OCCO3)cc1	none
O=c1cc(CSc2nnnn2-c2ccccc2)[nH]c2[nH]n(-c3ccccc3)c(=O)c12	CYP2C9 inhib 56.4
Oc1cccc(O)c1O	none (no result: CYP2C9 inhib, CYP2C9 act, CYP2C19 act, CYP2C19 inh)
Cc1cc(C)nc(N(C#N)Cc2ccccc2)n1	CYP2C9 act 2
CCOC(=O)Nc1nnc(-c2ccc(OC)c(OC)c2)s1	none
COc1ccc(OC)c(NC(=O)COC(=O)c2c3c(nc4ccccc24)CCCC3)c1	CYP2C9 inhib 52
COC(=O)C1=C[C@@H](C(=O)OC)[C@@H]2C3=C(C(=O)[C@]2(C)NC(=O)c2ccccc2)[C@H](C)n2c(=O)n(-c4ccccc4)c(=O)n2[C@@H]3C1	none (no result: CYP2C9 inhib, CYP2C9 act, CYP2C19 act, CYP2C19 inh)
CCN(C(=O)c1cccnc1)c1ccccc1	none
Cc1cc(OCC(=O)NCCCN(C)C)cc(C)c1Br	none
O=C(CCNS(=O)(=O)c1cccc2nonc12)N1CCN(c2cccc(Cl)c2)CC1	CYP2C19 inh 68
COc1ccc2oc(=O)c(-c3nc(C)cs3)cc2c1	CYP2C9 inhib 55, CYP2C19 inh 77
Cc1noc(C)c1S(=O)(=O)N1CCCC(C(=O)Nc2cccnc2)C1 (stereo not given)	none
Cc1ccccc1NC(=O)c1ccc(C)c(S(=O)(=O)Nc2ccccn2)c1	none
CSc1cc(/C=N/O)c(SC)s1	CYP2C19 inh 65.6
CCOC(=O)c1ccc(NC(=O)CSc2n[nH]c(-c3ccncc3)n2)cc1	CYP2C9 inhib 96
CCOc1c2ccc(C(=O)NCc3ccc4c(c3)OCO4)cc2nn1CC	none
O=C(NCc1ccc2c(c1)OCO2)c1cccc(S(=O)(=O)N2CCCCC2)c1	none (no result: CYP2C9 inhib, CYP2C9 act, CYP2C19 act, CYP2C19 inh)
O=C(NC1CC1)C1CCN(c2ncnc3c2sc2cccc(F)c23)CC1	CYP2C9 inhib 73, CYP2C19 inh 61
O=S(=O)(NCC1CCCO1)c1ccc(Br)s1 (stereo not given)	CYP2C19 inh 71.0
Cc1cc(C)cc(OC(=O)N2CCOCC2)c1	none
CC(=O)NCCC(=O)Nc1sc2c(c1-c1nc3ccccc3[nH]1)CCCC2	CYP2C9 inhib 61
Cc1cccc(NC(=O)CCSc2nncn2C)c1	none (no result: CYP2C9 inhib, CYP2C9 act, CYP2C19 act, CYP2C19 inh)
COC(=O)C1(Cc2ccc(O)cc2)OC(=O)C(O)=C1c1ccc(O)cc1 (stereo not given)	none (no result: CYP2C9 inhib, CYP2C9 act, CYP2C19 act, CYP2C19 inh)
O=S(=O)(c1ccc(Cl)cc1)c1cnc(-c2cccnc2)nc1-c1ccccc1	CYP2C19 inh 51.5
CC(C)CC(NC(=O)OC(C)(C)C)c1cn([C@@H](CCCCNC(=O)OC(C)(C)C)C(=O)N2CCN(C(=O)OC(C)(C)C)CC2)nn1 (stereo not given in full)	none (no result: CYP2C9 inhib, CYP2C9 act, CYP2C19 act, CYP2C19 inh)
